aDG glyco act: activators of alpha-DG glycosylation, primary screen, uHTS, Pro5-aDG cells, AlphaScreen; activation, % at 10 µM; AID 624168, 2012; hit rate 0.22% among 360,000; alpha-DG glycosylation AlphaScreen (IIH6); 0% Pro5, 100% B10-LARGE cell signal;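 active = activation of at least 8% versus controls, or a plate z-score of at least 8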;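 also: Pro5 are CHO cells carrying HIG-tagged alpha-DG that lacks glycosylation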
CRFR2-BP antag: antagonists of CRF-BP/CRF-R2 complex, primary screen, cell-based, HEK293, calcium dye fluorescence, uHTS; CRF-induced calcium fluorescence; hit rate 0.59% among 350,000; inhibition, % at 11.8 µM; AID 588475, 2011;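 active = inhibition of the ligand-induced calcium signal above about 50% at the single tested concentration, limit read from the data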
FAS TE block: FAS thioesterase domain inhibitors, primary screen, biochemical, fluorescence intensity, uHTS; Fatty acid synthase (Homo sapiens), P49327; hit rate 0.67% among 360,000; recombinant FAS-TE, OMFH fluorogenic substrate, fluorescence endpoint; AID 602261, 2012; inhibition, % at 15 µM;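 active = compounds whose normalised, plate-corrected inhibition of enzyme fluorescence in the single-dose primary screen is 50% or more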;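 also: 0% = DMSO with enzyme and 100% = substrate without enzyme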
CRFR2-BP ag: agonists of CRF-BP/CRF-R2 complex, primary screen, cell-based, HEK293, calcium dye fluorescence, uHTS. CRF-binding protein / CRF receptor 2 complex (human). calcium dye fluorescence (FLIPR); percent of saturating CRF peptide response. activation, % at 13.2 µM. hit rate 0.46% among 350,000;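 active = activation of at least 50%, plus an integration ratio under a set limit after plate pattern correction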;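 also: plate controls were neutral control wells without compound for no effect and CRF at EC100 for full effect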
PfGluPho inh: PfG6PD enzyme inhibitors, primary screen, biochemical, fluorescence intensity, uHTS; glucose-6-phosphate dehydrogenase-6-phosphogluconolactonase (Plasmodium falciparum 3D7); PfGluPho enzyme, NADPH resazurin-diaphorase fluorescence; inhibition, % at 20 µM; hit rate 0.78% among 350,000;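 active = inhibition reaching at least a set limit at 20 µM in the primary screen, cut at about 59% in these data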;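 also: 0% = DMSO wells with substrate and 100% = DMSO wells lacking glucose-6-phosphate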
Cardio protect: cardioprotection against H2O2-induced cell death, primary screen, uHTS, H9c2 cells, ATPLite luminescence; H9c2 cardiomyocytes, H2O2 injury protection, 2 h; protection from H2O2 cell death, % at 20 µM; hit rate 0.63% among 360,000;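 active = compounds giving at least 50% protection of heart cells from peroxide-induced death in the single-dose screen, raw or plate-pattern-corrected value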;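 also: 0% = DMSO wells with peroxide and 100% = DMSO wells without peroxide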
An asterisk follows results filed as active; · = no result given. In the library only some 3.2% were active in any assay of this set; here they are far more common.

SMILES	aDG glyco act	CRFR2-BP antag	FAS TE block	CRFR2-BP ag	PfGluPho inh	Cardio protect
O=C(O)CSc1cc(NS(=O)(=O)c2ccc(Br)cc2)c2ccccc2c1O	3.4*	20	12	-1	100*	-18
O=C1[C@H]2[C@@H](c3ccc(Cl)cc3)N3C(=O)N(c4cccc(Br)c4)C(=O)[C@@]3(Cc3ccc(Cl)cc3)[C@H]2C(=O)N1C1CCCCC1	2	-9	91*	5	-4	-8
CCN(CC(=O)Nc1c(F)cccc1F)C(=O)Cc1n[nH]c(=O)c2ccccc12	0	-7	-9	1	-11	60*
Cc1cc(NC(=O)COc2nnc(-c3ccccc3)c3ccccc23)no1	0	4	6	-1	-10	48*
Cn1c(CCNC(=O)c2ccco2)nc2cc(NC(=O)c3ccco3)ccc21	0	108*	-8	0	7	1
COc1ccc(N2CCN(C(=O)c3csc4ccccc34)CC2)cc1	0	119*	-3	-3	-2	-6
COc1ccc(CNC(=O)c2oc3ccc(S(=O)(=O)N4CCOCC4)cc3c2C)cc1	0	-16	7	3	16	12
O=C(CCN1C(=O)C2CC=CCC2C1=O)NC1CCCCC1 (stereo unspecified)	0	3	-1	0	-5	4
Cc1ccc(C)c(CSc2nnc(-c3cccs3)n2Cc2ccco2)c1	0	50*	12	0	-10	-8
CC(=O)c1cc(F)c(N2CCN(C(=O)C(C)(C)C)CC2)cc1C	0	74*	-6	-5	16	-2
COC(=O)c1ccc([C@H]2C=C(C(=O)O)O[C@@H](OCc3ccc(CO)cc3)C2)cc1	0	-19	-9	1	-6	-2
CC(C)(C)c1ccc(/C=N/NC(=S)NCc2ccccc2)cc1	0	1	19	3	-7	-11
Cc1cc(C)c(S(=O)(=O)Nc2ccc(Cl)cn2)c(C)c1	0	2	0	1	2	-2
Cn1c(CCNC(=O)c2ccco2)nc2cc(NC(=O)c3ccccc3)ccc21	0	-7	-7	0	-1	4
CCN(CC)S(=O)(=O)c1ccc(/C=C/C(=O)OCC(=O)NCc2cccs2)cc1	0	14	-1	0	-7	0
C=CCn1c(-c2ccc(OC)cc2)nc2ccccc21	0	-180	-2	154*	-1	-26
CN(CC(=O)Nc1ccc(F)c(Cl)c1)S(=O)(=O)c1ccc2c(c1)n(C)c(=O)c(=O)n2C	0	-21	22	0	4	6
CCOC(=O)c1cnc(-n2nc(C)cc2C)nc1NCc1ccc2c(c1)OCO2	4	16	6	-1	20	16
COc1cc(/C=C/C(=O)N(C)CC(=O)Nc2ccccc2SC)cc(OC)c1OC	0	10	-3	-2	-3	-3
CC(C)(C)c1nn(-c2ccccc2)c2[nH]c(=O)c(CNCc3ccco3)cc12	0	-17	1	3	-1	79*
CCOC(=O)c1ccc(-c2ccc3ncnc(NCc4csc(C)n4)c3c2)o1	0	·	2	·	·	68*
COC(=O)C1=C(C)NC(=O)NC1c1ccc(N2CCC(c3ccccc3)=N2)cc1 (stereo unspecified)	1	-20	6	-1	-19	-2
C=CCOc1ccc2ccccc2c1CNCCCN1CCOCC1	0	6	-10	0	-7	3
N#CC1=C2SCN(Cc3ccco3)CN2C(=O)CC1c1ccc(Cl)cc1 (stereo unspecified)	0	8	6	0	54	11
O=C1C/C(=C\c2c(F)cccc2Cl)N2CCC1CC2	0	11	-5	0	6	-2
SMILES	aDG glyco act	CRFR2-BP antag	FAS TE block	CRFR2-BP ag	PfGluPho inh	Cardio protect
Cc1cc(C)c2c(N)c(C(=O)c3ccc(Cl)cc3)sc2n1	0	19	8	0	0	-12
NC(=O)c1nsc(C(=O)N(c2cccc(F)c2)C(C(=O)NC2CCCC2)c2ccco2)c1N (stereo unspecified)	0	5	0	-1	1	0
Cc1ccc2nc(/C(C#N)=C/c3ccc(O)c(O)c3)[nH]c2c1	0	-75	14	39	21	71*
O=C(Nc1ncc(S(=O)(=O)c2ccc([N+](=O)[O-])cc2)s1)c1ccccc1F	0	-20	26	57*	-37	-13
Cc1ccc(S(=O)(=O)N(C)C)cc1NC(=O)C(C)OC(=O)c1ccc2c(=O)n3c(nc2c1)CCC3 (stereo unspecified)	0	9	-1	-2	0	-4
Cc1ccc(NC(=O)COC(=O)CN2C(=O)NC3(CCCC3)C2=O)cc1Cl	0	3	-3	1	-1	-5
OC[C@@H]1CN(Cc2ccc(Cl)cc2)C[C@H](n2cnc3c(NC4CC4)ncnc32)O1	0	·	-6	·	·	-6
Cc1ccc(-c2cc(C(F)F)n3ncc(C(=O)N4CCCc5ccccc54)c3n2)cc1	0	-13	18	1	-10	-10
COc1ccc(OC2C(=O)N(Cc3ccc(F)cc3)C2c2cc(OC)c(OC)c(OC)c2)cc1 (stereo unspecified)	1	123*	3	-1	6	1
O=C(Nc1cccc(S(=O)(=O)NC2=NCCCCC2)c1)c1cc(-c2ccccc2)nc2ccccc12	0	19	37	9	6	1
N=C(N)SCc1nc2ccccc2c(=O)n1-c1ccccc1Cl	0	-9	-14	-2	8	9
CC(Oc1ccc(F)cc1)C(=O)Nc1ccc(S(=O)(=O)NC2=NCCCCC2)cc1 (stereo unspecified)	0	-18	-2	27	0	-2
COc1ccc(CN2CCN(CCc3ccccc3)C(CCO)C2)cc1Cn1cncn1 (stereo unspecified)	0	-19	-5	2	-10	-1
CC1(c2ccc(OC(F)F)cc2)NC(=O)N(CC(=O)Nc2cccnc2Cl)C1=O (stereo unspecified)	0	-52	-2	96*	5	5
COc1ccc(NC(=O)COC(=O)CCc2nc3ccccc3c(=O)[nH]2)cc1Cl	0	6	-2	0	0	33
CCCc1nc2ccccc2c(=O)n1/N=C/c1ccccc1O	0	-6	6	-3	-14	56*
CCCN(C(=O)C(=O)Nc1ccc2nc3n(c(=O)c2c1)CCCCC3)c1ccc(OCC)cc1	0	15	8	-2	6	3
CSCC[C@H](NC(=O)c1cccc(S(=O)(=O)N2CCN(C)CC2)c1)c1nc2ccccc2[nH]1	0	-27	-1	71*	-21	-6
COc1ccc(OC)c(NC(=O)CSc2ncnc3c2cnn3-c2ccccc2Cl)c1	2	56*	36	0	-17	-29
COc1cc(OC)cc(-n2nnnc2SCC(=O)N2CCCC2)c1	0	3	-7	-1	9	12
COc1ccc(Cl)cc1C=CC=NNS(=O)(=O)c1ccc(C)cc1	2	10	15	-4	12	7
Cc1ccc(NC(=O)CSC2=C(C#N)C(c3ccco3)CC(=O)N2)cc1 (stereo unspecified)	0	109*	-6	0	-25	-4
Brc1ccc(-c2nn3c(-c4ccco4)nnc3s2)o1	0	10	1	-3	30	94*

Screens (PubChem)
